# Source: PubChem BioAssay
# The source made the active and inactive calls.
# Tests used:
# [1] = test system: PRMT1 (protein arginine N-methyltransferase 1); assay: PRMT1 binders on small-molecule microarrays, primary screen, biochemical, small-molecule microarray, 635 nm fluorescence (AID 1088); details: small-molecule microarray binding, higher = more signal;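 also: binding of Prmt1 protein to compounds spotted on small-molecule microarray slides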
# [2] = yeast growth modulation, basal conditions, primary screen, YJM789 clinical isolate, OD600, 24 h (AID 1089);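 also: growth of clinical yeast isolate S. cerevisiae YJM 789 seeded 1000 cells per well; test concentration not given here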; details: S. cerevisiae YJM789 growth, higher = more signal, called active from +8 up or from −8 down
# [3] = fission yeast growth modulation, primary screen, strain 972, OD600, 24 h, no modulator (AID 1090);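 also: basal condition with compound alone and no growth modifier present; test concentration not given here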; details: S. pombe 972 growth, higher = more signal, called active from +8 up or from −8 down
# [4] = S. cerevisiae growth modulation with rapamycin, primary screen, strain BY4716, OD600, 96 h (AID 1091); details: higher = more signal, called active from +8 up or from −8 down; also: test concentration not given here
# [5] = molecular target: Torsin-1A-interacting protein 2 (Homo sapiens) (UniProt Q8NFQ8); assay: LULL1 binders on small-molecule microarray, primary screen, cell lysate, human LULL1 lysate, 635/667 nm fluorescence (AID 1092); details: hLULL1 lysate binding, 635 nm fluorescence, higher = more signal;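 also: probe is lysate of COS7 cells overexpressing human LULL1; score merges per-feature 667 nm fluorescence with signal-to-noise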
# [6] = E. coli growth modulation, two-sided OD650, primary screen, E. coli filamentation project, strain DRC41, 24 h (AID 1093); details: OD650, 24 h, higher = more signal, called active from +8 up or from −8 down;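 also: MC1000 strain lacking acrAB efflux and sulA so SOS filamentation is blocked; test concentration not given here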
# [7] = small-molecule microarray binders of probe aLefty2, primary screen, biochemical, biotinylated probe, 635/667 nm fluorescence (AID 1094); details: higher = more signal;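 also: score merges spot fluorescence near 667 nm with spot signal-to-noise ratio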
# [8] = test system: Noggin (protein binding on small-molecule microarray); assay: Noggin binders on small-molecule microarray, primary screen, biochemical, 635/667 nm fluorescence (AID 1095); details: 635 nm fluorescence, higher = more signal;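 also: score merges 667 nm feature fluorescence with signal to noise over triplicate slides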
# [9] = molecular target: Neurogenic locus notch homolog protein 3 (Homo sapiens) (UniProt Q9UM47); assay: NOTCH3 binders on small-molecule microarray, primary screen, biochemical, 635/667 nm fluorescence (AID 1096); details: NOTCH3 binding, 635 nm fluorescence, higher = more signal
# [10] = small-molecule microarray binders of probe aEGFR, primary screen, biochemical, biotinylated probe, 635/667 nm fluorescence (AID 1097); details: higher = more signal;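 also: probe is a biotinylated anti-EGFR antibody binding compounds printed on slides; score combines fluorescence near 667 nm and signal to noise of each spot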
# [11] = test system: Plasmodium falciparum Sir2 (PF13_0152, Sir2A); assay: pfSir2 binders on small-molecule microarrays, primary screen, biochemical, small-molecule microarray, 635 nm fluorescence (AID 1098); details: small-molecule microarray binding, fluorescence 635 nm; higher = more signal;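 also: score merges spot fluorescence intensity with its signal-to-noise ratio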
# [12] = small-molecule microarray binders of probe aDKK1, primary screen, biochemical, biotinylated probe, 635/667 nm fluorescence (AID 1099); details: higher = more signal;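 also: score merges 667nm spot fluorescence with signal to noise across triplicate slides; reference of the scale not given here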
# [13] = small-molecule microarray binders of probe aCHRDL2, primary screen, biochemical, biotinylated probe, 635/667 nm fluorescence (AID 1100); details: higher = more signal
# [14] = splicing luciferase reporter signal modulators, primary screen, spliceosome inhibition project, cell-based, HEK293, splice +/- reporter (AID 1101); details: luminescence, 24 h, higher = more signal, called active from +8 up or from −8 down;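 also: HEK293 cells carrying a splicing-competent luciferase reporter gene; test concentration not given here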
# [15] = molecular target: Fibroblast growth factor 10 (Homo sapiens) (UniProt O15520); assay: FGF10 binders on small-molecule microarrays, primary screen, biochemical, small-molecule microarray, 635 nm fluorescence (AID 1102); details: FGF10 binding, fluorescence 635 nm, higher = more signal
# [16] = test system: glycogen synthase kinase-3 (GSK3A per assay name; protocol says GSK3B); assay: GSK3 binders on small-molecule microarrays, primary screen, biochemical, small-molecule microarray, 635 nm fluorescence, GSK3A (AID 1103); details: small-molecule microarray binding, fluorescence 635 nm; higher = more signal; also: the record names both GSK3A and GSK3B
# [17] = molecular target: Epidermal growth factor receptor (Homo sapiens) (UniProt P00533); assay: EGFR binders on small-molecule microarrays, primary screen, biochemical, small-molecule microarray, 635 nm fluorescence (AID 1104); details: EGFR binding, higher = more signal;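 also: score merges 667 nm emission intensity with spot signal to noise over triplicate slides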
# [18] = molecular target: Follistatin-related protein 3 (Homo sapiens) (UniProt O95633); assay: FSTL3 binders on small-molecule microarrays, primary screen, biochemical, small-molecule microarray, 635 nm fluorescence (AID 1105); details: FSTL3 binding, higher = more signal;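 also: score merges emission near 667 nm and signal to noise per printed spot across three slides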
# [19] = molecular target: Dickkopf-related protein 1 (Homo sapiens) (UniProt O94907); assay: DKK1 binders on small-molecule microarrays, primary screen, biochemical, small-molecule microarray, 635 nm fluorescence scan (AID 1106); details: DKK1 binding, higher = more signal;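 also: score merges emission near 667 nm with signal to noise over three replicate slides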
# [20] = test system: Inhibin beta A chain (activin A); assay: INHBA (activin A) binders on microarrays, primary screen, biochemical, small-molecule microarray, 635 nm fluorescence scan (AID 1107); details: small-molecule microarray binding, higher = more signal;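 also: mouse activin A protein probed at 4.33 µg/mL on printed slides; score merges bound-protein fluorescence near 667 nm with spot signal-to-noise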
# Sequence of Follistatin-related protein 3 (Homo sapiens) (O95633 whole entry, looked up): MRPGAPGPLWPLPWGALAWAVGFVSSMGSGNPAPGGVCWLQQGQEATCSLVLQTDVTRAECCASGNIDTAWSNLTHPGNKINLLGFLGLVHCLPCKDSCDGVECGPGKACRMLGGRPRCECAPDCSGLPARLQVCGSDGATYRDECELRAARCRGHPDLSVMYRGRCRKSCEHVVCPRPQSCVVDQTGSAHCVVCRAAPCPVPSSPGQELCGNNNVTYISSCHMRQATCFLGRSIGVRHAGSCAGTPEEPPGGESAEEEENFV
# Sequence of Neurogenic locus notch homolog protein 3 (Homo sapiens) (Q9UM47 whole entry, looked up): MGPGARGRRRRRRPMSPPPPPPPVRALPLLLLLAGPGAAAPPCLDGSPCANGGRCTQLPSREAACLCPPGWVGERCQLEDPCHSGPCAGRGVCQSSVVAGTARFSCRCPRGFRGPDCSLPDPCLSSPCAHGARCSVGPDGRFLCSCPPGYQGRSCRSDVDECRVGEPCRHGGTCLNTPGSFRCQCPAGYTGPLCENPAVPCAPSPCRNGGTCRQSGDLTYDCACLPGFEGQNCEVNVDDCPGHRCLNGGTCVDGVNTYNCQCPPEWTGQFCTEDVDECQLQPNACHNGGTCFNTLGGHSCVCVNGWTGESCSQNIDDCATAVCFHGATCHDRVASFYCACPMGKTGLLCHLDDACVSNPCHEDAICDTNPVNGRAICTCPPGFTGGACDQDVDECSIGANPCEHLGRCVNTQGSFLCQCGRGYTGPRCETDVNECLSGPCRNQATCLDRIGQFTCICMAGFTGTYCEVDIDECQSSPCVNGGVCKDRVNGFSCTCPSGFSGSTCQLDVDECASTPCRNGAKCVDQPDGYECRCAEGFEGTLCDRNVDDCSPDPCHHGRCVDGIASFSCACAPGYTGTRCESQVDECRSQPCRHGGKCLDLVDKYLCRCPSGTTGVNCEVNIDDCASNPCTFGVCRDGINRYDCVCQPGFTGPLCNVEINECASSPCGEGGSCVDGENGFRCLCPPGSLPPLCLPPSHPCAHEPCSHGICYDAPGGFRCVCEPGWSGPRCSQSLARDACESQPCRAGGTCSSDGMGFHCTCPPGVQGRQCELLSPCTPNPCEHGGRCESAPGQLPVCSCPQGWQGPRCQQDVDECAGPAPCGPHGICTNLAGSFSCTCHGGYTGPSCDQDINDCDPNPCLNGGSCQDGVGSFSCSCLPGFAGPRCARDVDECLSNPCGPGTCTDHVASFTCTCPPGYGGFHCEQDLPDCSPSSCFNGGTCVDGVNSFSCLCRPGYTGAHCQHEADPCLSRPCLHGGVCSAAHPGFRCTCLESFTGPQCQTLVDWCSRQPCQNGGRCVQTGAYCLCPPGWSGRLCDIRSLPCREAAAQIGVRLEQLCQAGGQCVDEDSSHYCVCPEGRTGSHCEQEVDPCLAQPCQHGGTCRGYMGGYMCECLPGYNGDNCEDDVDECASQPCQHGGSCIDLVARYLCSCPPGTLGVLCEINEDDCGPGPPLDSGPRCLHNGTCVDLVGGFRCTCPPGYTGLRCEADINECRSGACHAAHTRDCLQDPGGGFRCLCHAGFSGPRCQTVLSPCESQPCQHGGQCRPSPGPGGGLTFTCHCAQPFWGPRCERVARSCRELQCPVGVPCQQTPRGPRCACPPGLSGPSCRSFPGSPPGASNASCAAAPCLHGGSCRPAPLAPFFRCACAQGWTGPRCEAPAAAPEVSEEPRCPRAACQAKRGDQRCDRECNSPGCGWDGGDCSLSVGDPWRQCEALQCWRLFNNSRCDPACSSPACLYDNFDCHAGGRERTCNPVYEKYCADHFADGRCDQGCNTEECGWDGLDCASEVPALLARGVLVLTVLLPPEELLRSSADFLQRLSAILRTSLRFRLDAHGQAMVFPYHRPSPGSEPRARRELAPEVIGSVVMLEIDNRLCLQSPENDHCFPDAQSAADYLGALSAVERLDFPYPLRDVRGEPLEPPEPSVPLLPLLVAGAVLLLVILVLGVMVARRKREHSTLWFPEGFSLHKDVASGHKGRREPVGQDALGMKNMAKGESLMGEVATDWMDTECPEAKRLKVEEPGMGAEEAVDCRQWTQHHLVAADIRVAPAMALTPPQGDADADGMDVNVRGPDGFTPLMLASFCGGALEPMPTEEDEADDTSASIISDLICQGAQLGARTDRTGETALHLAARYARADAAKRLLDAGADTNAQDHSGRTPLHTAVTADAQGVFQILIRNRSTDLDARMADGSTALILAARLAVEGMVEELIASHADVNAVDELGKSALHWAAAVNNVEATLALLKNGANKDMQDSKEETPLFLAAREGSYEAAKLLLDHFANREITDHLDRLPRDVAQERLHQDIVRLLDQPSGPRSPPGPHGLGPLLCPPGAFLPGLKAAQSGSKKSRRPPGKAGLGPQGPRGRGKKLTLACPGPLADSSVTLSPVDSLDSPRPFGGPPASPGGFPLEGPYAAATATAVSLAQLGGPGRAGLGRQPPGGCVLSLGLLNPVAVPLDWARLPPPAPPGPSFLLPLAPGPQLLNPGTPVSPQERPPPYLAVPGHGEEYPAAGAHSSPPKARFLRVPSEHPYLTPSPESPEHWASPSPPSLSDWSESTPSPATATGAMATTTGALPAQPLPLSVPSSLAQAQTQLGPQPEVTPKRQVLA
# Sequence of Epidermal growth factor receptor (Homo sapiens) (P00533 whole entry, looked up): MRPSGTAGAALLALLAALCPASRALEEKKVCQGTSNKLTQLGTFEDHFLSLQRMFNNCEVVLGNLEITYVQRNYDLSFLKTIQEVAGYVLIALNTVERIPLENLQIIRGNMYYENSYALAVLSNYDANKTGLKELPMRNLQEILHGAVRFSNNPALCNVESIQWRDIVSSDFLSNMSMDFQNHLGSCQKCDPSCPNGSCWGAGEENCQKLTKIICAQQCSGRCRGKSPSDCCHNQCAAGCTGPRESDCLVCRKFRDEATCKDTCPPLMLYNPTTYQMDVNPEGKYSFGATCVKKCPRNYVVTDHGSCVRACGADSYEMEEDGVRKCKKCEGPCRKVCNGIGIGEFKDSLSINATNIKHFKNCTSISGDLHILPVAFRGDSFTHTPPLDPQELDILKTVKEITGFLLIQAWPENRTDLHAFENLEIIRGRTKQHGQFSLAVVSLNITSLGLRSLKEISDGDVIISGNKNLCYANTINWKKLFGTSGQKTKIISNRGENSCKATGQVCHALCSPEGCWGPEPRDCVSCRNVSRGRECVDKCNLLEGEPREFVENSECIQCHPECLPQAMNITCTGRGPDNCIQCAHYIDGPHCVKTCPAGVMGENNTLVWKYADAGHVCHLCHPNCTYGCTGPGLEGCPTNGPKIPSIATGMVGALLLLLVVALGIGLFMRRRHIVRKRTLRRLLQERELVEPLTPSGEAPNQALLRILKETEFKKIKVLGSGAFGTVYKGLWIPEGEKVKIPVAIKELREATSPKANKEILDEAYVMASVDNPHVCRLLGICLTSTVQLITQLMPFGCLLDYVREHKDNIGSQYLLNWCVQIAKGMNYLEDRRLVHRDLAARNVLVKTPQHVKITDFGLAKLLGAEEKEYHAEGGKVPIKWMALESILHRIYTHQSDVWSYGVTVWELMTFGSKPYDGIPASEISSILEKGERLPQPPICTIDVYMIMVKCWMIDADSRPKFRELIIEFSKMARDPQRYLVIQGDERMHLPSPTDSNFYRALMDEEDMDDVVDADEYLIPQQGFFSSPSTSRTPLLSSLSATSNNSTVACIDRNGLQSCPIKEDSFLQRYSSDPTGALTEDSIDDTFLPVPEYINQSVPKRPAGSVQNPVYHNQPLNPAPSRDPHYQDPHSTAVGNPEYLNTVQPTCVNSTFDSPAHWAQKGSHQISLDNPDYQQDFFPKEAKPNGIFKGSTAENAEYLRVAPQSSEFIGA
# Sequence of Torsin-1A-interacting protein 2 (Homo sapiens) (Q8NFQ8 whole entry, looked up): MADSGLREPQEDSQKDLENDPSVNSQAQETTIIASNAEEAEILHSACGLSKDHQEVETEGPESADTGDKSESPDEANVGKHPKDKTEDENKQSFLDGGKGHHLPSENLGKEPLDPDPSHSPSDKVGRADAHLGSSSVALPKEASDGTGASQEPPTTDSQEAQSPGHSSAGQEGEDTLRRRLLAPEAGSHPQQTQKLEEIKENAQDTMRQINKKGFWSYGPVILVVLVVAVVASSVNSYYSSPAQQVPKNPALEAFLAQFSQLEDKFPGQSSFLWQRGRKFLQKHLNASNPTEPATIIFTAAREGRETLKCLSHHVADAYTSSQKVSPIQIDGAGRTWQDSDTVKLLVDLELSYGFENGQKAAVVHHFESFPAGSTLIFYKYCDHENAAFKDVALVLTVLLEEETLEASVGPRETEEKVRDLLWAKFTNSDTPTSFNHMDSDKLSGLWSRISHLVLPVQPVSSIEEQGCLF
# Sequence of Dickkopf-related protein 1 (Homo sapiens) (O94907 whole entry, looked up): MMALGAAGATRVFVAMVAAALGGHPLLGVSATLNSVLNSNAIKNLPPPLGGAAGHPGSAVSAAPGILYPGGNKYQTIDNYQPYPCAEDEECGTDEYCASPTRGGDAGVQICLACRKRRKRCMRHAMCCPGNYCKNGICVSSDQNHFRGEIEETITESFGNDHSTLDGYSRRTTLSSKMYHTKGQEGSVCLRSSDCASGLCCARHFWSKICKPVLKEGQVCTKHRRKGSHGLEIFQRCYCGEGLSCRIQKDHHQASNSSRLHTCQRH
# Sequence of Fibroblast growth factor 10 (Homo sapiens) (O15520 whole entry, looked up): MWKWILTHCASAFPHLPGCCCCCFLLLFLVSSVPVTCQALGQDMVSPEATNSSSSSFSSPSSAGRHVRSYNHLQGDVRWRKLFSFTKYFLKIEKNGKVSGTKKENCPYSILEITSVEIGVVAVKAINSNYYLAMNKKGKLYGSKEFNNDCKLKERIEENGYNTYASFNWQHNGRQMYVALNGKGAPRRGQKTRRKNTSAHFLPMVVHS
Structure (SMILES),composite z-score [1],z-score [2],z-score [3],z-score [4],composite z-score [5],z-score [6],composite z-score [7],composite z-score [8],composite z-score [9],composite z-score [10],composite z-score [11],composite z-score [12],composite z-score [13],z-score [14],composite z-score [15],composite z-score [16],composite z-score [17],composite z-score [18],composite z-score [19],composite z-score [20]
CN(C)CCCCCCNC(=O)[C@@H]1C[C@@H]2C(=O)N[C@@H](CCCCN)C(=O)N2[C@@H]1c1ccc(O)cc1,1.54,-0.38 (inactive),-3.54 (inactive),-0.958 (inactive),4.67,1.98 (inactive),1.87,2.25,1.02,1.31,2.07,3,1.81,-2.28 (inactive),1.58,1.46,1.68,1.64,2.29,1.56
COCCOC(=O)N1C(=O)[C@@]2(c3cc(C#CCCO)ccc31)[C@H](C(=O)N1CCCCCCC1)[C@H]1C(=O)O[C@H](c3ccccc3)[C@H](c3ccccc3)N1[C@@H]2c1ccccc1OCCO,1.54,0.658 (inactive),-2.09 (inactive),1.93 (inactive),4,-0.452 (inactive),1.47,1.76,1.07,0.89,1.24,2.67,1.6,-0.0434 (inactive),0.663,1.35,1.31,1.58,1.43,1.86
[N-]=[N+]=NC[C@H](Cc1ccccc1)NC(=O)c1ccccc1,0.376,-1.02 (inactive),-2.38 (inactive),-1.27 (inactive),0.214,1.56 (inactive),-0.0666,0.014,-0.371,-0.14,-0.554,-0.124,-0.414,-0.0894 (inactive),-0.0183,-0.089,0.0214,-0.394,0.0359,0.382
O=C1O[C@H](c2ccccc2)[C@H](c2ccccc2)N2[C@H]1[C@@H](C(=O)Nc1nc3ccccc3s1)[C@]1(C(=O)Nc3ccc(C#CC4=CCCCC4)cc31)[C@H]2c1ccc(O)cc1,1.55,0.556 (inactive),0.589 (inactive),0.401 (inactive),2.88,1.97 (inactive),-0.12,1.1,1.06,-0.0679,1.52,-0.0399,0.115,-1.31 (inactive),0.588,1.22,0.308,0.842,0.188,0.533
COc1ccc(C#Cc2ccc3c(c2)[C@]2(C(=O)N3)[C@H](C(=O)Nc3nc4ccccc4s3)[C@H]3C(=O)O[C@H](c4ccccc4)[C@H](c4ccccc4)N3[C@@H]2c2ccccc2OCCO)cc1,1.36,2.56 (inactive),1.53 (inactive),1.59 (inactive),3.08,2.62 (inactive),-0.0949,0.486,1.13,-0.106,0.465,0.243,-0.125,0.17 (inactive),0.463,0.933,0.19,0.821,0.47,0.648
COC(=O)C1=CC(CCCO)=CC(c2ccc(CN3CCCC3)cc2)N(Cc2cc3c(cc2Br)OCO3)C=C1C(=O)OC (stereo not given),1.57,-0.622 (inactive),-1.23 (inactive),-0.371 (inactive),3.5,-0.327 (inactive),0.639,0.719,1.01,0.481,1.16,1.12,0.986,-0.967 (inactive),1.45,0.636,0.19,1.46,0.836,1.13
C=CCNC(=O)[C@H]1[C@@H]2C(=O)O[C@@H](c3ccccc3)[C@@H](c3ccccc3)N2[C@@H](c2ccc(O)cc2)[C@]12C(=O)N(C(=O)OCCOC)c1ccc(C#CCC(C(=O)OC)C(=O)OC)cc12,1.56,0.106 (inactive),1.57 (inactive),5.5 (inactive),2.11,0.301 (inactive),-0.0229,1.2,1.11,0.0551,1.37,0.119,0.236,0.173 (inactive),1.1,1.19,0.564,0.914,0.641,0.23
COc1ccc(NC(=O)O[C@H]2[C@@H]3OC(=O)[C@H](Cc4cccc(Br)c4)C/C=C/C[C@@H](Cc4cccc(Br)c4)C(=O)O[C@H]3[C@@H](OC)O[C@@H]2CO)cc1,1.06,0.337 (inactive),0.505 (inactive),-0.127 (inactive),1.36,0.904 (inactive),0.123,0.331,0.656,-0.067,1.31,0.13,0.387,0.044 (inactive),0.638,0.475,0.4,0.324,0.142,0.735
COCCOC(=O)N1C(=O)[C@@]2(c3cc(C#CCCO)ccc31)[C@H](C(N)=O)[C@H]1C(=O)O[C@H](c3ccccc3)[C@H](c3ccccc3)N1[C@@H]2c1ccc(OCCO)cc1,1.54,1.94 (inactive),0.63 (inactive),2.82 (inactive),3.02,-0.187 (inactive),-0.161,0.632,0.992,0.0754,1.44,0.209,0.415,0.475 (inactive),1.25,1.23,0.808,1.14,0.616,0.914
COc1ccc([Si](C)(C)[C@H]2[C@H](CCO)O[C@@]3(C(=O)N(Cc4ccccc4)c4ccc(N5CCOC5=O)cc43)[C@@H]2C)cc1,1.13,0.948 (inactive),-0.0089 (inactive),16.7 (active),1.64,0.147 (inactive),-0.0769,0.517,1.12,-0.0152,0.821,0.0261,-0.214,-0.711 (inactive),0.977,0.411,0.398,0.277,0.0837,0.212
